Assay outcomes: PubChem, National Center for Advancing Translational Sciences (NCATS)
The list is not random: actives were taken first. Their share in the collection is about 7.1%.
IL-1B inflam inh – qHTS for Inhibitors of Inflammasome Signaling: IL-1-beta AlphaLISA Primary Screen; 360,000 compounds, 4.7% hits; THP-1 LPS/ATP IL-1B secretion, AlphaLISA, 16 h; active compounds read low; activity change, % at 57.5 µM; AID 743279, 2014; in the data active means activity change below about -50%; inconclusive means mostly about -30% to -49%; further: on the % scale 0 is the no-effect control and ±100 the full control effect
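Secreted IL-1B measured by AlphaLISA bead assay after 16 h compound exposure of THP-1 cells; compounds (final up to 57.5 uM) added 1 h before LPS (250 ng/mL) and ATP (1.25 mM) stimulation; lower signal means less secretion.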
ATXN2 expr inh – Primary qHTS for Inhibitors of ATXN expression; HEK-293 ATXN2-luciferase reporter, luminescence, 24 h; Potency, µM (doses to about 57 µM), without a hit: at the highest dose activity change, negative = inhibition, actives largely listed as inhibitors; 360,000 compounds, 0.72% hits; further: potency means the concentration at half of the fitted maximal effect; on the % scale 0 is the no-effect control and ±100 the full control effect; nearly all actives have a fitted effect of over 55% in size
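ATXN2-luciferase reporter cells (luciferase flanked by upstream and downstream ATXN2 gene portions) were treated 24 h at 37 °C with compounds at up to 57 uM. SteadyGlo luminescence gave expression; GF-AFC fluorescence gave viability.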
S2 tox – Viability Counterscreen for Primary qHTS for Inhibitors of ATXN expression; Potency, µM (highest dose often 56.7 µM), hits mostly cytotoxic; 400,000 compounds, 0.49% hits; AID 651635, 2014; S2 cells (HEK-293 line with an ATXN2-luciferase reporter) viability, CellTiter-Fluor protease fluorescence, 24 h; further: potency means the concentration at half of the fitted maximal effect; nearly all actives have a fitted effect of over 40% in size
PINK1 expr mod – A Quantitative High throughput Screen to Identify Chemical Modulators of PINK1 Expression | 410,000 compounds, 0.2% hits | PINK1 immunofluorescence, high-content cytometry, 24 h | Potency, µM (highest dose often 76.6 µM), inactives show at the highest dose activation (PINK1 increase), hits mostly activators | AID 624263, 2012; active means well fitted activation curve with a large enough effect; inconclusive means small, poorly fitted or top-dose-only effect; cell line not stated here; further: potency means the concentration at half of the fitted maximal effect; % of control where 0% means no effect; nearly all actives have a fitted effect of over 65% in size
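Stable cell line, 250 cells/well, 12 h attachment; compounds pinned at 5 concentrations, 24 h; CCCP control. Fixed with nuclear dye, primary antibodies 12 h at 10 degrees C, secondary plus cell stain; laser-scanning cytometer read.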
SW480 rereplic – A quantitative high throughput screen for small molecules that induce DNA re-replication in SW480 colon adenocarcinoma cells | SW480 DNA re-replication, Hoechst DNA content imaging, 48 h | Potency, µM (top dose mostly 46.1 µM), for inactives: at the top dose re-replication activation, most hits filed as activators | 340,000 compounds, 1.8% hits | AID 624297, 2012; further: potency means the concentration at half of the fitted maximal effect; % of control where 0% means no effect; nearly all actives have a fitted effect of over 55% in size
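Image-based read-out: total Hoechst fluorescence of nuclei (405 nm excitation, 500-530 nm emission), with hits raising the fraction of high-intensity nuclei. SW480 colon cells incubated 48 hr with compounds at 37 C.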
MCF10A rerep – A quantitative high throughput screen for small molecules that induce DNA re-replication in MCF 10a normal breast cells; Potency, µM (doses to about 46.1 µM), for the others: top-dose activity, positive = re-replication, most hits filed as activators; MCF 10A DNA re-replication, Hoechst nuclear intensity, 48 h; 350,000 compounds, 2.9% hits; AID 624296, 2012; further: potency means the concentration at half of the fitted maximal effect; % of control where 0% means no effect; nearly all actives have a fitted effect of over 50% in size
* marks the source's active call; other numbers are inactive results; i = inactive; ? = inconclusive; . = no result shown; [ ] = another dose, or the depositor's remark. Unless noted, the call rests on the fitted dose curve; in most records, active means well fitted curve in the direction sought with a large enough effect; inconclusive means small, poorly fitted or top-dose-only effect, or another doubt; inactive means no such curve, though single readings can be large; an effect the other way counts as inactive or inconclusive.

SMILES	IL-1B inflam inh	ATXN2 expr inh	S2 tox	PINK1 expr mod	SW480 rereplic	MCF10A rerep
COc1cccc(CNC(=O)C(=O)Nc2ccc3nc4n(c(=O)c3c2)CCCCC4)c1	.	-13.9%	?	1.5%	.	.
O=C(Nc1cccc([N+](=O)[O-])c1)c1ccc2ccccc2c1O	-63.3*	-38.3%	i	?	19.0%	?
CC(NC(=O)Cn1ccsc1=N)C12CC3CC(CC(C3)C1)C2 (stereo unspecified)	-59.5*	-22.2%	i	2.4%	?	0.1%
CCc1nn2c(=O)cc(COC(=O)c3ccccc3NC(=O)c3ccc(C(C)(C)C)cc3)nc2s1	.	.	.	4.0%	.	.
CCCCn1c(N)c(N(CC(C)C)C(=O)CSCc2ccc(Cl)c(Cl)c2)c(=O)[nH]c1=O	-56.3*	-11.1%	i	1.5%	-0.9%	?
COc1ccc(OC)c(-n2c(SCC(=O)NCC3CCCO3)nc3ccccc3c2=O)c1 (stereo unspecified)	-22.4	-21.8%	i	1.6%	-3.9%	6.6%
Cc1cccn2c(=O)c3cc(C(=O)NCc4cccnc4)c(=N)n(CC4CCCO4)c3nc12 (stereo unspecified)	1.0	-17.3%	.	0.8%	?	2.31µM*
Cc1ccc(-c2csc(NC(=O)CCNC(=O)c3ccc(Cl)cc3)n2)cc1	7.3	?	?	-0.8%	?	18.9%
O=C(CNC(=O)c1ccc2c(c1)OCO2)N/N=C/c1cccc([N+](=O)[O-])c1	29.5	.	i	1.3%	4.2%	-4.0%
COc1cc(CN2CCOc3ccc(CN4CCC(Oc5cccnc5)CC4)cc3C2)ccc1F	.	.	?	-0.5%	.	.
C=CCOCC(O)Cn1c(N2CCCC2)nc2c1c(=O)n(C)c(=O)n2C (stereo unspecified)	0.0	-10.9%	i	0.4%	-35.9%	1.3µM*
COc1ccc(Oc2c(Cl)cnn(-c3ccc(Cl)c(Cl)c3)c2=O)cc1	-113.3*	?	?	-3.8%	?	?
Cc1nc(C(F)(F)F)c(C(=O)N/N=C(\N)c2ccccn2)s1	46.6	?	?	-0.5%	7.31µM*	?
N=c1c(S(=O)(=O)c2ccc(Cl)cc2)cc2c(=O)n3ccccc3nc2n1Cc1ccco1	-12.5	0.0%	.	3.7%	5.17µM*	?
CCOc1ccc(C2C(C(=O)Nc3ccccc3OC)=C(C)Nc3c(C(=O)Nc4cccc(C)c4)cnn32)cc1 (stereo unspecified)	.	.	.	7.7%	.	.
Oc1ccccc1N1CCN(Cc2ncc(-c3ccccc3)o2)CC1	-52.8*	9.1%	i	1.5%	-2.8%	-1.6%
Cc1ccc(NC(=O)N(Cc2c[nH]c3ccccc23)C2CCCCCC2)cc1C	.	274.0%	i	3.0%	.	.
Cc1ccc(-c2nn(-c3cccc(F)c3)cc2CN2CCN(c3ccccn3)CC2)o1	-1.8	.	i	1.0%	?	?
COc1ccccc1CNC(=O)Cc1c(C)c2c(cc(C)c3c(C)coc32)oc1=O	.	.	.	3.4%	.	.
FC(F)(F)c1nc2ccccc2n2c(-c3ccc(Cl)cc3)nnc12	?	-24.0%	i	-1.4%	26.4%	13µM*
CCOc1ccc(Cc2c(Cl)nc(SC)nc2N(C)C)cc1	0.0	-37.2%	i	2.4%	?	9.2µM*
COc1ccc(-c2noc(CCCC(=O)Nc3cccc(Cl)c3C)n2)cc1	.	-19.2%	i	5.5%	.	.
CC(=O)N1c2ccc(S(=O)(=O)N3CCC(C(=O)NCc4ccc(Cl)cc4)CC3)cc2CC1C (stereo unspecified)	4.9	-20.1%	i	0.0%	?	23.1µM*
O=S(=O)(CCN1C=CC(C(F)(F)F)=NCC1)c1ccc(Cl)cc1Cl	-67.6*	-6.8%	.	-0.5%	-9.1%	-2.4%
CC(C)CCNC(=O)c1cnc2sc(N3CCCCC3)nn2c1=O	.	?	i	0.8%	.	.
SMILES	IL-1B inflam inh	ATXN2 expr inh	S2 tox	PINK1 expr mod	SW480 rereplic	MCF10A rerep
Cc1cccc(CS(=O)(=O)c2ncc(Cl)c(C(=O)Nc3c(C)cccc3C)n2)c1	-65.6*	-17.7%	?	-1.2%	?	?
COC(=O)c1ccc([N+](=O)[O-])c(CS(=O)(=O)c2ccc(Cl)cc2)c1	72.2	2.6%	i	-0.1%	0.3%	4.1%
O=C(c1sc(N2CCOCC2)nc1-c1ccccc1)N1CCCCC1	-5.8	-0.8%	i	-1.6%	1.7%	-3.1%
CC(=O)NC1=NN(C(C)=O)C(C)(c2ccco2)S1 (stereo unspecified)	31.0	-0.8%	i	3.8%	?	?
Cc1ccc(N2CCN(S(=O)(=O)c3cc(Br)cc4c3N(C(=O)C3CC3)CC4)CC2C)cc1 (stereo unspecified)	.	-2.4%	i	2.8%	.	.
C=CCNC(=O)/C(C#N)=C\c1cc(Cl)c(OCC)c(OC)c1	-91.5*	-9.3%	i	8.2%	-0.6%	10.6%
Cc1c(C(=O)NCC(C)(C)N2CCOCC2)cnn1-c1ncc2c(n1)-c1ccccc1CC2	.	.	i	0.0%	.	.
CCC(=O)N1CCc2cc(S(=O)(=O)NCCC(=O)NCc3ccc(C)cc3)ccc21	.	-21.4%	i	2.3%	.	.
CCCN1CCc2c(sc(NC(=O)c3ccc(S(=O)(=O)N4CCN(C(=O)OCC)CC4)cc3)c2C(N)=O)C1	-98.1*	?	?	-0.1%	20.6µM*	?
O=C(/C=C/c1ccco1)N1CCN(c2ncccn2)CC1	9.0	31.3%	i	1.0%	-2.5%	3.4%
COc1c(C)cc(Br)cc1C(=O)Nc1ccc(Cc2ccncc2)cc1	-78.8*	?	i	-0.7%	?	16.4µM*
O=C(/C=C/c1cccs1)NC(=S)Nc1ccccc1	-62.1*	41.7%	i	-0.2%	2.5%	0.4%
CCCCN(CCCC)CCNC(=O)Cn1nc(CC)n2c(cc3sc(C)cc32)c1=O	.	.	.	0.5%	.	.
COCCCn1c(=N)c(C(=O)NCC2CCCO2)cc2c(=O)n3ccccc3nc21 (stereo unspecified)	-24.2	-12.0%	.	1.8%	6.51µM*	11.6µM*
CSc1ccc(CCNC(=O)C2CCCN(c3ncnc4c3nc3n4CCCCC3)C2)cc1 (stereo unspecified)	-68.6*	-12.5%	i	0.5%	?	16.3%
Cc1cc(O)c(CN2CCN(c3ccc(F)cc3)CC2)c2oc(=O)cc(C)c12	.	.	.	0.2%	.	.
